# According to PubChem BioAssay (EPA / NIEHS):
# Results filed as inconclusive are left out. Calls of active or inactive are those of the source. How the source made its calls: active means hit-call score of the fitted dose curve at least 0.9, where 1 is the maximum; inconclusive means response in the unintended direction; inactive means score below 0.9.
# Columns and labels:
# [1] = molecular target: human Rho Associated Coiled-coil Containing Protein Kinase 1 (ROCK1), ROCK1 (gene 6093) (UniProt Q13464); assay: NVS_ENZ_hROCK1: NovaScreen (NVS) Enzymatic Assay for human Rho Associated Coiled-coil Containing Protein Kinase 1 (ROCK1) (AID 2283214)
# Summary of the method: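 Compounds first run in duplicate at 25 uM against recombinant human ROCK1, then followed in concentration series. Kinase activity was read 1 h post-dosing by fluorescence with mobility-shift separation, as signal loss relative to DMSO.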
# [2] = molecular target: rat Acetylcholinesterase (AChE), Ache (gene 83817) (UniProt P37136); assay: NVS_ENZ_rAChE: NovaScreen (NVS) Enzymatic Assay for rat Acetylcholinesterase (AChE) (AID 2283233)
# rat Acetylcholinesterase (AChE), Ache (gene 83817), sequence (P37136 whole entry, looked up): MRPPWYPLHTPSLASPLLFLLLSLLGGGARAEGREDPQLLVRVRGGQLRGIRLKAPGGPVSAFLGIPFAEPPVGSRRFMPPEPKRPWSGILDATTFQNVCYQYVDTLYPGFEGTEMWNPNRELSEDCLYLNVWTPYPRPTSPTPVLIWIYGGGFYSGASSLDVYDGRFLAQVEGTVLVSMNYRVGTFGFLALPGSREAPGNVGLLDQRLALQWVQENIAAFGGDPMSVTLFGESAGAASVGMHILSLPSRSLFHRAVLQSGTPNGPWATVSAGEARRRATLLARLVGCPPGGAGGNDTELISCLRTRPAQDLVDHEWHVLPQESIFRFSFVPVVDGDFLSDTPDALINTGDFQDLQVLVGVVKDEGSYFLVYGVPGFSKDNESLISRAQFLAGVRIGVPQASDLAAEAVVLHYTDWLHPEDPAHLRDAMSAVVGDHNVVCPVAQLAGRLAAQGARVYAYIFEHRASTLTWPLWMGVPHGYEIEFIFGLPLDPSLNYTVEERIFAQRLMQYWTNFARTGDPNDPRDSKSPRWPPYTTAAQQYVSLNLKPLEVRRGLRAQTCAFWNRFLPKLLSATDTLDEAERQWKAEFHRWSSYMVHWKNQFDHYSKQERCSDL
# Summary of the method: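 Compounds first screened at 25 uM in duplicate, then those passing threshold tested in concentration series up to 50 uM, against AChE from rat brain membranes. Enzyme activity read by absorbance at 0.33 h; inhibition scored versus DMSO.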
# [3] = molecular target: rabbit Imidazoline 2 Central (I2C), CKB (gene 100009085) (UniProt P00567); assay: NVS_ENZ_rabI2C: NovaScreen (NVS) Enzymatic Assay for rabbit Imidazoline 2 Central (I2C) (AID 2283228)
# rabbit Imidazoline 2 Central (I2C), CKB (gene 100009085), sequence (P00567 whole entry, looked up): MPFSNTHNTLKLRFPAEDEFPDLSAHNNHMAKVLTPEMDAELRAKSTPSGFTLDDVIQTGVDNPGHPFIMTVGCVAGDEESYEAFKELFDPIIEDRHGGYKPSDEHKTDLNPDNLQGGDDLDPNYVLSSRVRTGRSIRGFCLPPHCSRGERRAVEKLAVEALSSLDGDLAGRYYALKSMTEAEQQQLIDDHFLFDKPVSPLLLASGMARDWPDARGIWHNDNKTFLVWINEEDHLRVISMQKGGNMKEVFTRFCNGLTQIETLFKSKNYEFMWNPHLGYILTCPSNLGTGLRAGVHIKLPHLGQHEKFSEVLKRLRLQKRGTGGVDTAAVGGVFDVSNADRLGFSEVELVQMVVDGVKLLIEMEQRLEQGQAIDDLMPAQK
# Summary of the method: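 Rabbit brain membranes, cell-free; readout by filter-based scintillation counting 1.5 hours after dosing, loss of signal vs DMSO. Initial duplicate test at 25 uM, then concentration-response with 50 uM top concentration.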
# [4] = molecular target: sheep Cyclooxygenase-2 (Cox2), PTGS2 (gene 443460) (UniProt P79208); assay: NVS_ENZ_oCOX2: NovaScreen (NVS) Enzymatic Assay for sheep Cyclooxygenase-2 (Cox2) (AID 2283231)
# sheep Cyclooxygenase-2 (Cox2), PTGS2 (gene 443460), sequence (P79208 whole entry, looked up): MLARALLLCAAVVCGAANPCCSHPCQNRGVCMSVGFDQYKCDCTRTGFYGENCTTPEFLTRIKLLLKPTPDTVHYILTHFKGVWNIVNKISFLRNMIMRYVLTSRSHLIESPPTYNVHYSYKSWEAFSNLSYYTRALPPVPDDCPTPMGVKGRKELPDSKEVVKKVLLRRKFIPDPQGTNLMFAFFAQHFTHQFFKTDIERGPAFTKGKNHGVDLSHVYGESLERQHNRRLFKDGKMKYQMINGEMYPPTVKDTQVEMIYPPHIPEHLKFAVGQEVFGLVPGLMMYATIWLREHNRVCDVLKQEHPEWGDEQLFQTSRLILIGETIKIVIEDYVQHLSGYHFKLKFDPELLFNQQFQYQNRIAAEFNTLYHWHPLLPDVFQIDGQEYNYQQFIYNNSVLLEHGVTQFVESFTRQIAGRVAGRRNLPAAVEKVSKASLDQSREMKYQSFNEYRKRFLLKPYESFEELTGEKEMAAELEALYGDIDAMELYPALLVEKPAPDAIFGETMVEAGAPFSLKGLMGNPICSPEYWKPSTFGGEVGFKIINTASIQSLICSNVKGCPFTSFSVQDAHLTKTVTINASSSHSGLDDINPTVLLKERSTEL
# Summary of the method: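 Colorimetric absorbance read-out of COX activity, taken 0.66 hour post-dosing, using native protein from sheep placenta. Single-concentration duplicate screen (25 uM), then singleton concentration-response up to 50 uM for actives.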
# [5] = tested on: rat Monoamine Oxidase, MAO-A, Peripheral (MAOAP), gene 29253; assay: NVS_ENZ_rMAOAP: NovaScreen (NVS) Enzymatic Assay for rat Monoamine Oxidase, MAO-A, Peripheral (MAOAP) (AID 2283237)
# Summary of the method: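 Scintillation counting tracked MAO-A activity in a cell-free rat liver mitochondrial membrane prep, read 1.17 hours after compound addition. Single-point duplicate testing at 25 uM preceded concentration-response follow-up; activity was fitted relative to DMSO.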
# [6] = molecular target: human Protein Tyrosine Phosphatase Receptor Type M (PTPRM), PTPRM (gene 5797) (UniProt P28827); assay: NVS_ENZ_hPTPRM: NovaScreen (NVS) Enzymatic Assay for human Protein Tyrosine Phosphatase Receptor Type M (PTPRM) (AID 2283215)
# Summary of the method: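 Read-out is fluorescence after electrophoretic separation of substrate and product, taken 1.33 h post-dosing with recombinant enzyme. Compounds screened at 25 uM in duplicate, then concentration series for actives; activity as signal loss relative to DMSO.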
# [7] = molecular target: human Sirtuin 1 (SIRT1), SIRT1 (gene 23411) (UniProt Q96EB6); assay: NVS_ENZ_hSIRT1: NovaScreen (NVS) Enzymatic Assay for human Sirtuin 1 (SIRT1) (AID 2283219)
# Summary of the method: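 Cell-free recombinant SIRT1 with a fluorescent substrate; substrate and product separated by electrophoretic mobility shift and read by fluorescence intensity, 1 h after dosing. Primary screen at 25 uM in duplicate; hits re-run in concentration-response up to 50 uM, relative to DMSO.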
# [8] = molecular target: human Vascular Endothelial Growth Factor Receptor 2 (VEGFR2), KDR (gene 3791) (UniProt P35968); assay: NVS_ENZ_hVEGFR2: NovaScreen (NVS) Enzymatic Assay for human Vascular Endothelial Growth Factor Receptor 2 (VEGFR2) (AID 2283230)
# human Vascular Endothelial Growth Factor Receptor 2 (VEGFR2), KDR (gene 3791), sequence (P35968 whole entry, looked up): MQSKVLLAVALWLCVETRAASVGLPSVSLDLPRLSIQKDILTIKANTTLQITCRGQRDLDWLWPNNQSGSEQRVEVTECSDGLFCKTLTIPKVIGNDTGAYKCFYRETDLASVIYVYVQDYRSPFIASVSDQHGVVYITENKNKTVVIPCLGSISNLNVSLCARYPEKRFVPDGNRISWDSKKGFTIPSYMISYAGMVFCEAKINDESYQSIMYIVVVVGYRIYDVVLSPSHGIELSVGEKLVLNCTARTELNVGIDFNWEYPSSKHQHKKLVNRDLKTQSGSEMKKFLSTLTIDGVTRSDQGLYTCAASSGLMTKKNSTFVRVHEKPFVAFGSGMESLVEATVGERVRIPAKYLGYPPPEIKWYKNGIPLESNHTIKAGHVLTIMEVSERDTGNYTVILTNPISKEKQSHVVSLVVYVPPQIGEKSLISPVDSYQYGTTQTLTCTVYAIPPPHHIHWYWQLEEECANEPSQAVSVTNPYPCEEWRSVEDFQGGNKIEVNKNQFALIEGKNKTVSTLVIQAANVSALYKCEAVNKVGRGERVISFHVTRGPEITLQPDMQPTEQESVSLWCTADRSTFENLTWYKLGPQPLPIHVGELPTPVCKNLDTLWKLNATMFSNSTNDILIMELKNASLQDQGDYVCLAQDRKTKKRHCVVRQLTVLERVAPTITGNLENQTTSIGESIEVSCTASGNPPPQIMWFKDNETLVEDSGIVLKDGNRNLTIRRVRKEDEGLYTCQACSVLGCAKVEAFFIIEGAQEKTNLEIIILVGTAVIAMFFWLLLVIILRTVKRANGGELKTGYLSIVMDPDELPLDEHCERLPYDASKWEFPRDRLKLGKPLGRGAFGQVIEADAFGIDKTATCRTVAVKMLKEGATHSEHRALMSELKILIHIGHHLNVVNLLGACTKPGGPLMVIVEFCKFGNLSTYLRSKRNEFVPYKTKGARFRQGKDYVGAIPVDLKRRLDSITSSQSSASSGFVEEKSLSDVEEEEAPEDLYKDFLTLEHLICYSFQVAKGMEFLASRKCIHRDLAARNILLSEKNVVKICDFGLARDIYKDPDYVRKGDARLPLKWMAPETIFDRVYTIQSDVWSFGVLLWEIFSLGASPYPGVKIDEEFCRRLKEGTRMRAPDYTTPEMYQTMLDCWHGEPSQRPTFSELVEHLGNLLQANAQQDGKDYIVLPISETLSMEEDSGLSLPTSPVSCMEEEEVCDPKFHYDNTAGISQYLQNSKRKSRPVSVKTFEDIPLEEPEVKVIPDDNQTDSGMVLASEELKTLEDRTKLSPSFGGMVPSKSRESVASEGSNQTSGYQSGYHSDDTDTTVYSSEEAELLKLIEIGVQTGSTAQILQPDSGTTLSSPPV
# Summary of the method: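 Cell-free recombinant VEGFR2 kinase, fluorescent substrate with electrophoretic mobility-shift separation; read 1 h after dosing. Screened at 25 uM in duplicate, hits to concentration-response up to 50 uM; loss-of-signal versus DMSO.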
# [9] = molecular target: human Sirtuin 3 (SIRT3), SIRT3 (gene 23410) (UniProt Q9NTG7); assay: NVS_ENZ_hSIRT3: NovaScreen (NVS) Enzymatic Assay for human Sirtuin 3 (SIRT3) (AID 2283222)
# human Sirtuin 3 (SIRT3), SIRT3 (gene 23410), sequence (Q9NTG7 whole entry, looked up): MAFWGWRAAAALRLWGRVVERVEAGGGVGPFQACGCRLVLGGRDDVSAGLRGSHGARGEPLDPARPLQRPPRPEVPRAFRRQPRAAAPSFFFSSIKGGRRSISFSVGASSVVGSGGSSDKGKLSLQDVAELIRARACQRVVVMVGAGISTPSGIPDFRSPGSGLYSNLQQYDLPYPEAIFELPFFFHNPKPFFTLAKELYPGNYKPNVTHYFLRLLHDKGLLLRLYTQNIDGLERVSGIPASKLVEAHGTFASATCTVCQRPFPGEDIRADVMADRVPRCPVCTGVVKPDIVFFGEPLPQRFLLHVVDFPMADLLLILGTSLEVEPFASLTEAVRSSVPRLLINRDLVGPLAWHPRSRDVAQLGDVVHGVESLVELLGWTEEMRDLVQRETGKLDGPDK
# Summary of the method: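 Cell-free enzyme assay with recombinant protein and fluorescent substrate, product separated by electrophoretic mobility shift; read 1 hour after dosing. Screened in duplicate at 25 uM, then singleton concentration-response up to 50 uM; loss of signal versus DMSO.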
# [10] = molecular target: human Tyrosine Protein Kinase Receptor Tie-2 (Tie2), TEK (gene 7010) (UniProt Q02763); assay: NVS_ENZ_hTie2: NovaScreen (NVS) Enzymatic Assay for human Tyrosine Protein Kinase Receptor Tie-2 (Tie2) (AID 2283225)
# Summary of the method: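 Substrate and product were separated by mobility shift and detected by fluorescence after a 1-hour reaction with recombinant Tie2. Chemicals passing a 25 uM single-point screen were titrated to a maximum of 50 uM. Results were normalized to DMSO baseline.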
# [11] = molecular target: human Vascular Endothelial Growth Factor Receptor 3 (VEGFR3), FLT4 (gene 2324) (UniProt P35916); assay: NVS_ENZ_hVEGFR3: NovaScreen (NVS) Enzymatic Assay for human Vascular Endothelial Growth Factor Receptor 3 (VEGFR3) (AID 2283229)
# Summary of the method: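 Chemicals first run in duplicate at 25 uM, with actives re-tested in concentration series to a top of 50 uM. Recombinant VEGFR3 activity measured after 1 h via fluorescence with mobility-shift product separation; inhibition fitted relative to DMSO.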
# [12] = molecular target: rat Constitutive Nitric Oxide Synthase (CNOS), Nos1 (gene 24598) (UniProt P29476); assay: NVS_ENZ_rCNOS: NovaScreen (NVS) Enzymatic Assay for rat Constitutive Nitric Oxide Synthase (CNOS) (AID 2283236)
# rat Constitutive Nitric Oxide Synthase (CNOS), Nos1 (gene 24598), sequence (P29476 whole entry, looked up): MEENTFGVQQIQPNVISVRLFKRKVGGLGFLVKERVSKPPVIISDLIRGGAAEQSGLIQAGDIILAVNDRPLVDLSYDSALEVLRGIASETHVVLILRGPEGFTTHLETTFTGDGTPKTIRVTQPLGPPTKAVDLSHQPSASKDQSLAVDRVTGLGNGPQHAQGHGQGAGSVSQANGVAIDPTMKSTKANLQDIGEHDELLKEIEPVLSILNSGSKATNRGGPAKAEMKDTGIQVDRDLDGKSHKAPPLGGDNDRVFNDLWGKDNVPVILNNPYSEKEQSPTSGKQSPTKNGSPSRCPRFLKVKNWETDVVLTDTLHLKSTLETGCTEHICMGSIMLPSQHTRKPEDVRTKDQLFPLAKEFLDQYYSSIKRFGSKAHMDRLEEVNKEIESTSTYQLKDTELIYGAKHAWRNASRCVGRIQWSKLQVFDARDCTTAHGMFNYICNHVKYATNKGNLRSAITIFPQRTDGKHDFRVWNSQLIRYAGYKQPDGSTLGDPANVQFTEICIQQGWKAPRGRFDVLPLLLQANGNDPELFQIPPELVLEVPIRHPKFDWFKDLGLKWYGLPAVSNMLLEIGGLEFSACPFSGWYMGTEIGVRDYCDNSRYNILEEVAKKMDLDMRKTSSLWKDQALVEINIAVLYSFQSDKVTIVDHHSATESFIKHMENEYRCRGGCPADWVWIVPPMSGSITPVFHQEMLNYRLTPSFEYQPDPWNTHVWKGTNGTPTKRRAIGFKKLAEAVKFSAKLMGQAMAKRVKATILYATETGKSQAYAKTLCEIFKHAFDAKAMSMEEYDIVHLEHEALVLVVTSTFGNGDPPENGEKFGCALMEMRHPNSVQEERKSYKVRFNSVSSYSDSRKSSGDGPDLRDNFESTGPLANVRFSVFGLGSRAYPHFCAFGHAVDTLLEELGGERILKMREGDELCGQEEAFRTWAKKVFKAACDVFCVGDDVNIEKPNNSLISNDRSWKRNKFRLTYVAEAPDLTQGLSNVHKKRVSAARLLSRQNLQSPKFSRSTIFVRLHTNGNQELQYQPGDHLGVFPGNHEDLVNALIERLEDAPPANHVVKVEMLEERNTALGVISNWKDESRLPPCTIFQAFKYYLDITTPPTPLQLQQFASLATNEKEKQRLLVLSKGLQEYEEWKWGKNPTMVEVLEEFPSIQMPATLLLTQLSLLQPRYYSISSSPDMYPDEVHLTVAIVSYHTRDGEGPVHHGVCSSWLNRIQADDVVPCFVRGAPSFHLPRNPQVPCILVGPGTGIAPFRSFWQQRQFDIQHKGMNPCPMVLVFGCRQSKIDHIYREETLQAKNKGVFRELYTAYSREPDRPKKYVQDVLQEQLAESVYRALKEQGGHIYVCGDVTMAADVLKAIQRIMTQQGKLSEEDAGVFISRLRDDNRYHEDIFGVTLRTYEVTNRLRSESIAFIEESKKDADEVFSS
# Summary of the method: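 Single 25 uM duplicate screen, then concentration series to 50 uM for chemicals meeting threshold. Rat brain membrane-derived CNOS activity detected radiometrically by filtration and scintillation counting, 1 h after compound addition; DMSO as baseline.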
# [13] = molecular target: rat Adenylate Cyclase, Forskolin Stimulated, Adcy5 (gene 64532) (UniProt Q04400); assay: NVS_ENZ_rACFSKBinding: NovaScreen (NVS) Enzymatic Assay for rat Adenylate Cyclase, Forskolin Stimulated (AID 2283232)
# Summary of the method: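 Chemicals were first tested at 25 uM in duplicate, then hits run as concentration series with top concentration 50 uM. Enzyme source was rat forebrain membranes; radiometric filter read-out after 1 h, referenced to DMSO.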
# [14] = molecular target: rat Catechol-O-Methyl Transferase (COMT), Comt (gene 24267) (UniProt P22734); assay: NVS_ENZ_rCOMT: NovaScreen (NVS) Enzymatic Assay for rat Catechol-O-Methyl Transferase (COMT) (AID 2283235)
# rat Catechol-O-Methyl Transferase (COMT), Comt (gene 24267), sequence (P22734 whole entry, looked up): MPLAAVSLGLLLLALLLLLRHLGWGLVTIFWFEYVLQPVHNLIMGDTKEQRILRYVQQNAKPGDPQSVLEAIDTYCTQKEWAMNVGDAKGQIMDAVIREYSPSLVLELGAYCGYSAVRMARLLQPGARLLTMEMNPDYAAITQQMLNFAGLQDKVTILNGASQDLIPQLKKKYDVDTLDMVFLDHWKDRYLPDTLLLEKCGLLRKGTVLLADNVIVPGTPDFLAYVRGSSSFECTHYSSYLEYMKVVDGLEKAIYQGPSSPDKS
# Summary of the method: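 Rat dorsal striatum extract served as COMT source; product quantified by HPLC/spectrophotometry, read at 0 h after dosing. Primary single-concentration screen at 25 uM, followed by concentration series to a 50 uM maximum.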
smiles,measurement,setting,value
CCCCCCCCOC(=O)c1ccc(C(=O)OCCCCCCCC)c(C(=O)OCCCCCCCC)c1,outcome,[1],inactive
same,outcome,[2],inactive
CN(C)c1ccc(C(=O)c2ccc(N(C)C)cc2)cc1,outcome,[3],inactive
same,AC50,[4],13 µM (active)
same,AC50,[5],7.24 µM (active)
OCCCBr,AC50,[6],13 µM (active)
Clc1ccc(C(c2ccc(Cl)cc2)C(Cl)(Cl)Cl)cc1,AC50,[7],25 µM (active)
same,outcome,[8],inactive
CCCCC(CC)COC(=O)c1ccc(C(=O)OCC(CC)CCCC)c(C(=O)OCC(CC)CCCC)c1 (centres undefined),outcome,[9],inactive
same,outcome,[10],inactive
CCOC(=O)[C@]1(c2ccccc2)Oc2ccccc2[C@@H]1N,AC50,[3],4.37 µM (active)
same,outcome,[11],inactive
same,AC50,[2],17.2 µM (active)
same,outcome,[12],inactive
Nc1ccc([N+](=O)[O-])cc1,outcome,[3],inactive
same,AC50,[5],16.7 µM (active)
COc1cc(C=O)cc2c1[C@H](COC(N)=O)[C@]1(OC(C)=O)ON2C[C@H]2[C@@H]1N2C(C)=O,outcome,[11],inactive
same,outcome,[8],inactive
CCN(CC)CCO,outcome,[5],inactive
Nc1ccc(N=Nc2ccccc2)cc1,outcome,[3],inactive
same,AC50,[5],18.3 µM (active)
CN(C)c1ccccc1,outcome,[4],inactive
CCCCCCCCn1sccc1=O,AC50,[13],26 µM (active)
[Cl-].[Cl-].[Hg+2],AC50,[5],3.19 µM (active)
O=C(N[C@H](c1ccccc1)[C@@H]1CN2CCC1CC2)c1c(Cl)ccc(C(F)(F)F)c1Cl,outcome,[3],inactive
same,AC50,[5],50.6 µM (active)
CN(C)[C@@H]1C(=O)C(C(N)=O)=C(O)[C@@]2(O)C(=O)C3=C(O)c4c(O)cccc4[C@@](C)(O)[C@H]3C[C@@H]12,AC50,[4],11.4 µM (active)
same,AC50,[14],2.73 µM (active)
O=[N+]([O-])C(Br)(CO)CO,AC50,[13],21.3 µM (active)
same,AC50,[2],35.2 µM (active)
CCCCOC(=O)c1ccccc1C(=O)OCc1ccccc1,outcome,[12],inactive
COC(=O)Nc1nc2ccccc2[nH]1,outcome,[8],inactive
O=P(OCCCl)(OCCCl)OCCCl,outcome,[4],inactive
Cc1cc(N=Nc2ccccc2C)ccc1N,AC50,[14],0.643 µM (active)
CC(C)(C)OOC(C)(C)CCC(C)(C)OOC(C)(C)C,outcome,[5],inactive
CC(C)(OOC(C)(C)c1ccccc1)c1ccccc1,outcome,[8],inactive
CCOc1cccc(C2(N3CCN(c4ccccc4)CC3)CCC(C)CC2)c1 (centres undefined),AC50,[5],13.7 µM (active)
ClC1=C(Cl)[C@]2(Cl)[C@H]3[C@H]([C@@H]4C=C[C@H]3C4)[C@@]1(Cl)C2(Cl)Cl,outcome,[8],inactive
C=CCc1ccc2c(c1)OCO2,outcome,[12],inactive
CC(C)(C)OOC(=O)c1ccccc1,outcome,[4],inactive
c1ccc(NNc2ccccc2)cc1,outcome,[8],inactive
Cc1cccc(N)c1N,outcome,[2],inactive
CC(O)CCO (centres undefined),outcome,[4],inactive
Clc1ccc(C(c2ccc(Cl)cc2)C(Cl)Cl)cc1,outcome,[8],inactive
COP(=S)(OC)SCN1C(=O)c2ccccc2C1=O,outcome,[2],inactive
same,AC50,[12],3.44 µM (active)
Cc1ccc([N+](=O)[O-])cc1,outcome,[4],inactive
CNC(=O)Oc1cccc2c1OC(C)(C)C2,outcome,[8],inactive
same,AC50,[2],0.464 µM (active)
